ALDH1A1 block: blocks purified human ALDH1A1 activity | Purified ALDH1A1, NADH fluorescence, propionaldehyde substrate | AID 1030 | Potency, µM (highest dose often 75.3 µM), hits mostly inhibitors | actives 7.3% (n = 220,000); active = well fitted inhibition curve with a large enough effect, not every such curve was filed as active; inconclusive = small, poorly fitted or top-dose-only effect, or another doubt; inactive = no such curve, though single readings can be large or run the other way
Target sequence (P00352 whole entry, looked up): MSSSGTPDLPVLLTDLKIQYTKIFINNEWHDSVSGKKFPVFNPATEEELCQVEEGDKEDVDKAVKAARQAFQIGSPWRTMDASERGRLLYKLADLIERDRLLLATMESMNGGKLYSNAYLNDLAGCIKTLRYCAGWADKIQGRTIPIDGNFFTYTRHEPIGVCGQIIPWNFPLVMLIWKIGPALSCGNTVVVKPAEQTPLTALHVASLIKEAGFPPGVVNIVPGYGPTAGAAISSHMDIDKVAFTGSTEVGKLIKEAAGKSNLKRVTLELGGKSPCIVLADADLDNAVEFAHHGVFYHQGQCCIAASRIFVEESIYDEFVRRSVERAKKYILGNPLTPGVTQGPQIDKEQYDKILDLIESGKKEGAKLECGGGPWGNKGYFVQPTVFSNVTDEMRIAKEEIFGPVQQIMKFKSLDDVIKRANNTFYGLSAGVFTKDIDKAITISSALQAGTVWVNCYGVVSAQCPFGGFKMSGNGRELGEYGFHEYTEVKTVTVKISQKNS
IMPase cell inh: membrane-permeable compound that blocks inositol monophosphatase. P97697. CHO-M1 cells, IP1 accumulation, HTRF TR-FRET ratio. inhibition (IP1 accumulation), % at 46.1 µM. 120,000 tested, under 10 active; active = well fitted curve in the direction sought with a large enough effect in the signal ratio, not every such curve was filed as active; inconclusive = small, poorly fitted or top-dose-only effect, or a change in a side signal; inactive = no such curve, though single readings can be large or run the other way; the % refers to the signal ratio;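 also: cells stimulated with carbachol in lithium chloride buffer; higher means more IMPase inhibition seen as more IP1 and lower FRET ratio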
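The IP-One HTRF competitive assay in carbachol-stimulated CHO-M1 cells quantifies cellular IP1. Compounds spanned up to 46 uM final, and activity is expressed as AC50 from concentration-response fits of the ratio and donor data.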
12-hLO inh: 12-hLO (ALOX12) enzyme inhibition; P18054; purified 12-hLO, xylenol orange hydroperoxide absorbance; Potency, µM (series often up to 57.1 µM), usual class: inhibitors; actives 0.12% (n = 150,000); AID 1452; also: nearly all actives have a fitted effect of over 55% in size
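Hydroperoxide formation by human 12-lipoxygenase from 40 uM arachidonic acid was followed colorimetrically via ferric-xylenol orange complex, using the 573/405 nm absorbance ratio. Enzyme concentration was 150 nM, with 30 min reaction at room temperature.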
PNC assembly inh: inhibitors of perinucleolar compartment assembly; PC3M PTB-GFP, PNC prevalence imaging, 16 h; hits give low values; activity change (PNC), negative = inhibition, % at 10 µM; actives 3.1% (n = 140,000);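 active = readout at or below -70, meaning at least 70% loss of cells showing the perinucleolar compartment, a nuclear body marking cancer cells; inconclusive = readout between -30 and a set limit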
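Read-out is percentage of cells bearing a perinucleolar compartment, from automated 20x imaging of fixed, Hoechst-stained PC3M PTB-GFP cells. Cells were seeded 4 h, then exposed 16 h to compound (23 nl of library stock) in duplicate plates.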
IMPase Li cell: cell-permeable IMPase inhibitors with lithium potentiation; CHO-M1 cells, IP1 TR-FRET (IP-One), carbachol + lithium; Potency, µM (titrated, usually from 59.4 µM), actives largely listed as inhibitors; actives 0.35% (n = 210,000); AID 1457;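 also: IP1 builds up when IMPase is blocked and the TR-FRET signal falls; nearly all actives have a fitted effect of over 50% in size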
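IP1 accumulation measured by competitive TR-FRET in lysed CHO-M1 cells after 30 min compound exposure at 37C, with a small lithium addition to potentiate weak responses. Hill-equation AC50 from ratio and donor-channel data.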
HPGD inh: inhibitors of human 15-hydroxyprostaglandin dehydrogenase (HPGD) | purified HPGD, NADH fluorescence kinetic, PGE2 substrate | Potency, µM, actives largely listed as inhibitors | actives 4.3% (n = 150,000) | AID 894; active = well fitted inhibition curve with a large enough effect, not every such curve was filed as active; inconclusive = small, poorly fitted or top-dose-only effect, or another doubt; inactive = no such curve, though single readings can be large or run the other way
Target sequence (P15428 whole entry, looked up): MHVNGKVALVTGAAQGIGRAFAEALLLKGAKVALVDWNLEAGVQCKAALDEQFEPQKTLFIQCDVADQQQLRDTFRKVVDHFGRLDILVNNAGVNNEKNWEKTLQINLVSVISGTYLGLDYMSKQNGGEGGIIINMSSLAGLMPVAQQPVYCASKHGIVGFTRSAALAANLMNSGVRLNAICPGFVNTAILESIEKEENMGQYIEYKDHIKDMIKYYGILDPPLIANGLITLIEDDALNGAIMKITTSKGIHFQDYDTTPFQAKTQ
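NADH formation kinetics: reaction with 30 uM PGE2 and 1 mM NAD+ (final), 20 nM enzyme, Tris-HCl pH 8 with Tween 20, after 15 min compound preincubation at room temperature. Fluorescence change, last versus first of five reads.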
Hits are given with their value; . = inactive; ? = inconclusive; / = no result given; [ ] = another dose, or the depositor's remark. The list is not random: actives were taken first. Their share in the collection is about 11%. Unless noted, calls follow the shape of the dose curve; as a rule, active = well fitted curve in the direction sought with a large enough effect; inconclusive = small, poorly fitted or top-dose-only effect, or another doubt; inactive = no such curve, though single readings can be large; an effect the other way counts as inactive or inconclusive.

SMILES	ALDH1A1 block	IMPase cell inh	12-hLO inh	PNC assembly inh	IMPase Li cell	HPGD inh
CCn1c(N)c(C(=O)NCc2ccc3c(c2)OCO3)sc1=S	20µM	.	.	?	.	15.8µM
Cn1c(C(=O)N2CCc3ccccc3C2)cc2oc3ccccc3c21	.	.	.	-119	.	0.71µM
CC(C)NS(=O)(=O)c1ccc(NC(=S)NC(=O)c2cccc([N+](=O)[O-])c2)cc1	8.91µM	/	.	.	.	?
O=C(/C=N\O)NCCCNCc1ccccc1	22µM	.	.	?	.	.
CCc1c2c(nc3cccc(OC)c13)OC(CC)C2 (stereo not drawn)	?	/	.	/	.	?
O=C(COc1ccccc1)Nc1sc2c(c1C(=O)NCc1cccnc1)CCCC2	20µM	.[1.84 µM]	.	.	.	.
Cc1ccc(S(=O)(=O)C/N=C(/NC(=S)N(c2ccccc2)c2ccccc2)c2ccccc2)cc1	14.1µM	.	?	.	.	31.6µM
CCN(CC)C(=O)C(=O)c1cccn1-c1ccc(C#N)cc1	.	/	/	/	.	/
O=[N+]([O-])c1ccc(/C=N/NC(=S)Nc2ccccc2)o1	.	.	.	.	.	25µM
CC1=C(C(=O)OC(C)C)C2(O)C(=O)c3ccccc3C2(O)N1 (stereo not drawn)	13µM	.	.	?	.	.
CCc1ccc(NS(=O)(=O)c2ccc3oc(=O)c4ncn(CC)c4c3c2)cc1	/	.	/	/	/	/
Cc1nn(C)c(Sc2ccccc2N)c1[N+](=O)[O-]	4µM	/	/	/	.	/
COc1cc(NC(=S)Nc2cccc(Cl)c2Cl)c(OC)cc1Cl	.	.	.	.	/	/
Cc1ccccc1C(=O)NC(=S)Nc1ccc(S(=O)(=O)N(C)c2ccccc2)cc1	18µM	.	?	.	.	.
CSc1nsc(SCC(=O)N2CCc3ccccc32)n1	?	.	.	.	.	.
COc1cc(OC)nc(-n2ncc(Br)c(Br)c2=O)n1	10µM	/	.	?	.	.
COc1ccc2oc(-c3ccc(NC(=O)c4ccc(Cl)cc4Cl)cc3)nc2c1	/	.	/	/	/	/
O=C(Nc1cccc(O)c1)c1cc2nc(-c3ccc(Br)cc3)cc(C(F)(F)F)n2n1	/	.	/	/	/	/
C#CCOCCOCCOCCNc1nc(N2CCN(C(=O)[C@H](Cc3ccc(O)cc3)n3cc([C@@H](N)CC(C)C)nn3)CC2)nc(N2CCN(C(=O)[C@H](Cc3ccc(O)cc3)n3cc([C@@H](N)CC(C)C)nn3)CC2)n1	16µM	/	/	/	.	/
CC(C)CO/N=C1/C[C@@H](O)[C@@H](O)[C@@H]2[C@@H]3C(=O)N([C@@H](C)c4ccccc4)C(=O)[C@H]3CC[C@H]12	.[13.5 µM]	/	/	/	/	/
O=C(CNCc1ccco1)Nc1ccc(N2CCCCCC2)cc1	35µM	/	/	/	.	/
Cc1cc(C)nc(N/N=C/C=C/c2ccccc2)n1	.	/	.	-104	.	.
CC1CCN(C(=O)CSc2nc3cccnc3n2C)CC1	.	.	.	.	.	.
C/C(=N\NC(=O)COc1ccccc1)c1ccc(O)cc1	?	/	/	/	.	/
Cc1ccc(N(CC(=O)Nc2ccccc2-c2ccccc2)S(=O)(=O)c2ccccc2)cc1	.	.	.	.	.	.
SMILES	ALDH1A1 block	IMPase cell inh	12-hLO inh	PNC assembly inh	IMPase Li cell	HPGD inh
O=C(COC(=O)/C=C/c1cccs1)Nc1nc(-c2ccccc2)cs1	22µM	/	.	.	.	.
O=[N+]([O-])c1ccc(Sc2ccccc2)nc1	.	/	.	.	.	.
Nc1ncnc2c1nc(Sc1ccc(Cl)cc1)n2[C@@H]1O[C@H]2COP(=O)(O)O[C@@H]2[C@H]1O	/	?	.	/	/	/
CN(C)/C=N/C(=S)Nc1ccc(Br)cc1F	22.4µM	.	?	.	.	.
O=c1c(-c2ccc(Cl)cc2)nc2cnc(N3CCOCC3)nc2n1Cc1ccc(F)cc1	?	/	/	/	.	/
CCCC(=O)NCCc1ccc(S(N)(=O)=O)cc1	4.5µM	.	.	?	.	.
CCN(CC)S(=O)(=O)c1ccc2nc(CCl)[nH]c2c1	20µM	/	/	/	.	/
CC(=O)C[C@H](O)[C@@H](NC(=O)OC(C)(C)C)C(C)C	.[13.5 µM]	/	/	/	/	/
CC[C@]1(O)C[C@H]2CN(CCc3c([nH]c4ccccc34)[C@](C(=O)OC)(c3cc4c(cc3OC)N(C)[C@@H]3[C@](O)(C(=O)OC)[C@H](OC(C)=O)[C@]5(CC)C=CCN6CC[C@]43[C@@H]65)C2)C1	/	.	.	/	/	/
CC(CCC(=O)O)C1CCC2C3CC[C@H]4CC(O)CC[C@@]4(C)C3C=C[C@]12C (stereo partly drawn)	.	/	.	/	.	.
Cc1cc(C(=O)CSc2nnc(C3COc4ccccc4O3)n2C)c(C)n1-c1ccc(F)cc1 (stereo not drawn)	?	.	.	.	.	28µM
S=c1[nH]cc(-c2ccccc2)n1-c1ccccc1Cl	0.89µM	/	.	.	.	18µM
O=C(O)C[C@@H](C(=O)O)c1ccccc1[N+](=O)[O-]	.[13.5 µM]	/	.[11.4 µM]	/	.	.
O=C(O)CCS(=O)(=O)c1nc(-c2cccs2)cc(C(F)(F)F)n1	?	.	.	.	.	?
C=C(C(=O)c1ccccc1)C(C)CC(=O)c1ccccc1 (stereo not drawn)	?	.	.	.	.	28µM
O=[N+]([O-])c1cccc2c(Cl)ccnc12	?	/	/	/	.	/
CC(C)c1ccccc1NC(=O)CN1C(=O)c2cccc3cccc1c23	/	.	/	/	/	/
CC(=O)Nc1ccc(S(=O)(=O)Nc2ccc(S(=O)(=O)N3CCCC3)cc2)cc1	2.8µM	.	.	.	.	.
Nc1ccccc1N=c1ssnc1Cl	?	/	/	/	.	/
Cc1cc(NC(=O)CN2CCC(O)CC2)nc2c1c(=O)oc1ccccc12	/	.	/	/	/	/
Cc1ccc(N/C=C/C(=O)c2cccs2)cc1	?	/	/	/	.	/
O=C(NCCCNCc1ccccc1)c1ccncc1	2µM	.	.	.	.	.
COc1ccccc1C(=O)NNC(=S)Nc1ccccc1	.	/	/	/	.	/
CS(=O)(=O)Nc1ccc([N+](=O)[O-])cc1OC1CCCCC1	22µM	.	.	/	.	.
CCCOc1ccc(C(=O)Nc2c(C(=O)c3ccc(C)cc3)oc3ccccc23)cc1	/	.	/	/	/	/
COC(=O)C/C=C\[C@@H](C)[C@@H](/C=N\OC[C@@H](O)COCc1ccco1)OC	.[13.5 µM]	/	/	/	/	/
Cc1ccc2nc(SCC(=O)Nc3ccccc3N3CCOCC3)c(C#N)cc2c1	.	.	.	-111	?	.
Cc1ccc(-c2csc(Nc3ccc(S(N)(=O)=O)cc3)n2)o1	2.2µM	/	/	/	.	/
Clc1cccc(NCc2nnc3n2CCCCC3)c1	.	/	/	/	.	/

Screening data from PubChem BioAssay.
